FAS-TE inh = FAS thioesterase domain inhibitors, primary screen, biochemical, fluorescence intensity, uHTS. Fatty acid synthase (Homo sapiens), P49327. recombinant FAS-TE, OMFH fluorogenic substrate, fluorescence endpoint. inhibition, % at 15 µM. hit rate 0.67% among 360,000;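 active = compounds whose normalised, plate-corrected inhibition of enzyme fluorescence in the single-dose primary screen is 50% or more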
ADAM17 inh = ADAM17 inhibitors, primary screen, biochemical, QFRET; hit rate 0.83% among 370,000; recombinant ADAM17, EDANS/DABCYL FRET peptide cleavage; Disintegrin and metalloproteinase domain-containing protein 17 (Homo sapiens), P78536; inhibition, % at 6.95 µM;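 active = inhibition above the mean of compounds lying between control limits plus 3 SD, set per campaign, cut at about 8.5% in these data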
aDG glyco act = activators of alpha-DG glycosylation, primary screen, uHTS, Pro5-aDG cells, AlphaScreen; alpha-DG glycosylation AlphaScreen (IIH6); 0% Pro5, 100% B10-LARGE cell signal; activation, % at 10 µM; hit rate 0.22% among 360,000; AID 624168, 2012;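 active = activation of at least 8% versus controls, or a plate z-score of at least 8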;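 also: Pro5 are CHO cells carrying HIG-tagged alpha-DG that lacks glycosylation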
NR3A LBD binder = binders of NR3A ligand-binding domain, primary screen, biophysical, differential scanning fluorimetry, uHTS. Glutamate receptor ionotropic, NMDA 3A (GRIN3A) ligand-binding domain. NR3A LBD differential scanning fluorimetry, Tm shift; 0% = protein alone, 100% = glycine-bound protein. Tm shift relative to glycine control, % at 25 µM. hit rate 2.5% among 340,000;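 active = melting temperature shift of at least 10% of the positive control shift, at one fixed dose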
ADAM10 inh = human ADAM10 inhibitors, primary screen, biochemical, QFRET, HTS | Disintegrin and metalloproteinase domain-containing protein 10 (Homo sapiens), O14672 | inhibition, % at 7 µM | hit rate 0.62% among 370,000 | recombinant ADAM10, EDANS/DABCYL FRET peptide cleavage, 3 h | AID 720582, 2013;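 active = inhibition above a per-campaign cutoff equal to the mean of compounds falling between control-based bounds plus 3 SD, cut at about 20% in these data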
Target sequence (O14672 214-748 limits assumed): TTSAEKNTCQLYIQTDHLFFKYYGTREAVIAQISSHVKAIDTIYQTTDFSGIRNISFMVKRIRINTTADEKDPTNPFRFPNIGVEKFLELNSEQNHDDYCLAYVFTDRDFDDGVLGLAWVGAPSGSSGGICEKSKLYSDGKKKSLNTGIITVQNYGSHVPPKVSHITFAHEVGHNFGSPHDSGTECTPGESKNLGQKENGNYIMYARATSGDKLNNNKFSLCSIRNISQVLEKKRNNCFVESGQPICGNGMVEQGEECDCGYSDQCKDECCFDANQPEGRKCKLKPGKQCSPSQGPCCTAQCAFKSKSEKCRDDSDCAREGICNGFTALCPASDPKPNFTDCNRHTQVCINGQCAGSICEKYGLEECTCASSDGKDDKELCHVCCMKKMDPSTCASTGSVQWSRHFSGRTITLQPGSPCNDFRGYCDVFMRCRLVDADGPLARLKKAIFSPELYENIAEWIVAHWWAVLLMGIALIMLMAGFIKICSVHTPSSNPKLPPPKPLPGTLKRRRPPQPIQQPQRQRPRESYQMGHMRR
Each line names hits and unclear results; the compound was inactive in the other large screens. Sampled rows, rich in hits. Any-hit rate of the full collection: about 4%.

COc1ccc(/C=C/C(=O)Nc2ccc(S(=O)(=O)N3CCOCC3)cc2)c(OC)c1	NR3A LBD binder 25.0
O=C(C1CCCO1)N1N=C(c2ccc(Br)cc2)CC1c1ccco1 (configuration not stated)	NR3A LBD binder 15.5
COc1cccc(/C=C/C(=O)Nc2ccc3c(c2)OCCO3)c1OC	NR3A LBD binder 19.7
CCN1C(=O)/C(=C\c2ccncc2)SC1=Nc1ccc(C)c(C)c1	NR3A LBD binder 13
CC(C)(C)OC(=O)C[C@@H]1C/C=C\C[C@@H](CC(=O)N[C@H](CO)Cc2ccccc2)C(=O)N2CCC[C@@H]2COC1=O	none
O=[N+]([O-])c1ccc(N2CCOCC2)cc1O	none
Cc1cccc(NC(=O)c2cc(-c3cc(C)c(C)cc3O)n[nH]2)c1	NR3A LBD binder 14
Cc1ccc(S(=O)(=O)N/N=C2/CCCCC2C2CCCCC2)cc1[N+](=O)[O-] (configuration not stated)	none
Cc1ccc(C(=O)N/N=C/c2c[nH]c3ccccc23)o1	none
CN(C(=O)c1ccc(NC(=O)Cc2ccc(NC(=O)C3CCN(S(=O)(=O)c4cccc([N+](=O)[O-])c4)CC3)cc2)cc1)C1CCCC1	NR3A LBD binder 10.0
Cc1cc(NC(=O)Nc2cccc(C)c2C)no1	none
COc1ccc(C(=O)Nc2ccc(OCc3ccccc3)cc2)cc1[N+](=O)[O-]	NR3A LBD binder 34
COc1ccc(NS(=O)(=O)c2cc([N+](=O)[O-])ccc2N/N=C\c2c(C)[nH]c3ccccc23)cc1	NR3A LBD binder 28
CC(C)CCSc1nnc(Cn2c(=O)sc3ccccc32)n1C	none
Cc1ccc(C(=O)Nc2cccc([N+](=O)[O-])c2)cc1S(=O)(=O)Nc1ccc(C(=O)O)cc1	none
COC(=O)c1ccc(NC(=S)NCCc2cccc(C)c2)cc1	NR3A LBD binder 23.5
Cc1ccc2c(Cl)cc(Cl)c(OCC(=O)Nc3cccc(S(=O)(=O)N(C)C)c3)c2n1	none
Cc1cccc(N2CCN(S(=O)(=O)c3cn(C)cn3)CC2)c1C	none
Cc1c(C(=O)Nc2cccc([N+](=O)[O-])c2)csc1-c1ccccc1	NR3A LBD binder 13
CN1CCN(c2cc(-c3cc(O)c4ncccc4c3)ccn2)CC1	none
CCOC(=O)C(Oc1ccc2c(-c3ccccc3)cc(=O)oc2c1C)c1ccccc1 (configuration not stated)	NR3A LBD binder 14
CCN(c1ccc(OC)cc1)S(=O)(=O)N1CCCC(C(=O)NCc2ccccc2Br)C1 (configuration not stated)	none
Fc1ccc(CCNC(=S)Nc2ccc(F)c(Cl)c2)cc1	NR3A LBD binder 34.9
CCOc1ccc(NC(=O)C(C)Oc2ccccc2C(=O)Nc2ccc(C)c(Cl)c2)cc1 (configuration not stated)	NR3A LBD binder 26.3
O=C(NCc1ccco1)/C(=C/c1ccccc1F)NC(=O)c1ccccc1	NR3A LBD binder 14
COc1ccc(Cn2nnnc2C(CC(C)C)N2CCN(c3ccccc3)CC2)cc1 (configuration not stated)	NR3A LBD binder 18
COc1ccc(-n2cnnc2SCC(=O)Nc2ccc(C(N)=O)cc2)cc1	none
CN1C2=NC(c3ccc4ccccc4c3)CC(=O)N2/C(=C\c2ccccc2)C1c1ccccc1C(F)(F)F (configuration not stated)	none (no result: FAS-TE inh, aDG glyco act, NR3A LBD binder)
O=C(c1ccco1)N1CCN(C(=S)Nc2cccc([N+](=O)[O-])c2)CC1	none
CSc1nc(C)c(C(=O)Nc2ccccc2)c(-c2ccco2)c1C#N	none
O=C1c2ccc(-c3ccc(F)cc3OCc3ccccc3)cc2S(=O)(=O)c2cccc(C(=O)N3CCN(c4ncc(Br)cn4)CC3)c21	none
O=C(Nc1ccccc1OC(F)F)c1ccccc1	none
COc1ccc2nc3sc(C(=O)NCCN4CCc5ccccc5C4)cc3cc2c1	NR3A LBD binder 19.0
Cc1nc2c(OCc3ccc(C(F)(F)F)cc3)cccn2c1N(C)CC1CC1	none (no result: NR3A LBD binder)
CCOC(=O)C1C(C(C)=O)=C(c2ccccc2)c2ccccc2N1S(=O)(=O)C(F)(F)F (configuration not stated)	NR3A LBD binder 11
Cc1noc(C)c1COC(=O)CCCNC(=O)c1ccc(Cl)cc1	none
CCc1ccccc1N1CN(Cc2cccnc2)CNC1=S	none

Bioassay records from PubChem BioAssay.
